Compounds without any hit were thinned out: in the full panel of roughly 79,000, 15% have a hit. Unmarked numbers belong to inactive results. Active and inactive are the calls of the source. Cut-off read from the data, not from the text of the source: active = growth inhibition above about 70%; inactive = the rest. Where a SMILES comes first, the peptide text is derived from it. The star is where a group is joined. Boc = CC(C)(C)OC(=O)*; OBn = c1ccc(CO*)cc1
Columns and labels:
[1] = NCI Yeast Anticancer Drug Screen. Data for the rad50 strain (AID 155);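 note: 0% = growth of vehicle-only cultures of the same strain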; settings: S. cerevisiae rad50 strain growth inhibition; at 50.0 µM; active compounds read high
How it was run: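 Yeast carrying a defined DNA repair defect were exposed to test compounds, and growth was compared with vehicle-treated controls to give percent inhibition.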

[2] = NCI Yeast Anticancer Drug Screen. Data for the mec2-1 strain (AID 157); settings: S. cerevisiae mec2-1 strain, at 50.0 µM, active compounds read high
How it was run: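 Compounds were applied to mec2-1 yeast cells. Their growth was then compared with that of vehicle-treated cultures to give growth inhibition.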

[3] = NCI Yeast Anticancer Drug Screen. Data for the sgs1 mgt1 strain (AID 161);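 note: 0% = growth of cultures given vehicle only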; settings: S. cerevisiae sgs1 mgt1 strain, at 50.0 µM, active compounds read high
How it was run: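 Yeast cells carrying a defined DNA-repair defect were exposed to test compounds. Growth inhibition was measured relative to vehicle-treated controls.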

[4] = NCI Yeast Anticancer Drug Screen. Data for the cln2 rad14 strain (AID 165);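 note: 0% = growth equal to vehicle treated cultures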; settings: S. cerevisiae cln2 rad14 strain, at 50.0 µM, active compounds read high
How it was run: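 Strain: cln2 rad14 yeast, altered in cell cycle control and DNA damage repair. Read-out: growth inhibition vs vehicle.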

[5] = NCI Yeast Anticancer Drug Screen. Data for the bub3 strain (AID 167); settings: S. cerevisiae bub3 mutant strain, at 50.0 µM, active compounds read high
How it was run: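 Compounds were applied to a genetically altered yeast strain carrying a cell-cycle control defect. Growth inhibition was scored against vehicle-treated controls.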

[6] = NCI Yeast Anticancer Drug Screen. Data for the mlh1 rad18 strain (AID 175); settings: S. cerevisiae mlh1 rad18 strain growth inhibition; at 50.0 µM; active compounds read high
How it was run: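 A repair-deficient yeast strain is exposed to test compound, and growth is scored relative to vehicle-treated controls.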

Compound	growth inhibition [1]	growth inhibition [2]	growth inhibition [3]	growth inhibition [4]	growth inhibition [5]	growth inhibition [6]
OC1CCC(C2CCCCC2)CC1 (stereo unspecified)	-8.5%	-8.05%	-2.65%	6.8%	-14.3%	-8.65%
O=C1C(O)=CC(=C(c2ccccc2)c2ccccc2)c2cc(Br)ccc21	33.7%	26.2%	44.4%	8.9%	11.4%	34.1%
Cn1c(=O)c2snnc2n(C)c1=O	-2.75%	-2.65%	-2.65%	-9.5%	2.9%	-16.6%
CCCNC(C)=O	12.2%	-26.1%	-24.9%	-27.1%	-8.55%	-1.25%
CSC1(C)CC2C(CC1N1CCOCC1)C2(C)C (stereo unspecified)	-28.4%	-33.9%	-41.6%	-14.2%	-33.4%	-26.2%
O=C(Nc1cccc(Cl)c1)OCC#CCOC(=O)Nc1cccc(Cl)c1	-4%	11.6%	1.95%	-10.8%	0.85%	11.2%
COc1ccc(NC(=O)C(Br)C(Br)c2ccccc2)c(Cl)c1 (stereo unspecified)	96.8% (active)	97.2% (active)	97.2% (active)	97.3% (active)	97% (active)	97.2% (active)
CN(C)c1ccc(/C=c2\sc3nnc(Cc4ccccc4)n3c2=O)cc1	-7.8%	-13.6%	-0.25%	11.1%	11.1%	1.35%
Cc1ccc(C(=O)Nc2ccc(CP(=O)(O)O)cc2CP(=O)(O)O)cc1NC(=O)Nc1cc(C(=O)Nc2ccc(CP(=O)(O)O)cc2CP(=O)(O)O)ccc1C	-10.8%	-5.45%	-12.1%	-0.25%	0.4%	9.65%
CC(NC(=O)C(NC(=O)OC(C)(C)C)C(C)C)C(=O)N1CCCC1C(=O)NCC(=O)NC(C(=O)NCC(=O)OCc1ccccc1)C(C)C (stereo unspecified) (Boc-VAPGVG-OBn; configuration not given here)	-30.1%	-33.4%	-20.9%	6.85%	-18.9%	-48.4%
COC(=O)CCSCCC(=O)OC	1.5%	-0.15%	-8.15%	-8.2%	1.75%	-1.95%
CC1OC(OC(=O)c2ccc([N+](=O)[O-])cc2)CC(OC(=O)c2ccc([N+](=O)[O-])cc2)C1OC(=O)c1ccc([N+](=O)[O-])cc1 (stereo unspecified)	18.4%	5.45%	-10.2%	24.7%	1.6%	-24.8%
Cc1cc(C)c(C(C)(C)O)c(C)c1	8.45%	0%	3.9%	22.4%	-1.65%	1.1%
CCNS(=O)(=O)c1ccc2c(c1)nc(C)n2CC	16.4%	-27.6%	-3.5%	13.1%	23.6%	11.5%
Cc1ccc(OCC(=O)O)cc1C	-5.75%	-24.2%	-14.7%	0.25%	-11.8%	-11.2%
CC(C)(C)SC1C(O)C(CO)OC1n1ccc(Nc2ccccc2)nc1=O (stereo unspecified)	-17.9%	10.8%	-24.6%	-15.8%	1.55%	4.65%
Brc1ccc(-c2oc3c4ccccc4c4ccccc4c3c2-c2ccc(Br)cc2)cc1	32.5%	5.35%	17.8%	-0.95%	2.9%	15.2%
CCOC(=O)c1cc2c(ccc3cc(C(=O)OCC)[nH]c32)[nH]1	21.9%	26.1%	26.8%	4.2%	24.4%	-11.3%
O=C(NN=C1c2ccccc2-c2ccccc21)C(F)(F)F	87% (active)	2.05%	4.65%	31.2%	6%	21.9%
N#Cc1cc(F)c(N)c(F)c1	-2.25%	7.95%	2.2%	9.95%	-0.35%	3.8%
CCOCCOC(=O)OCCOCC	10.3%	1.9%	22.4%	-4.3%	12.1%	28%
